Screening results deposited in PubChem by Sanford-Burnham Center for Chemical Genomics.
SENP6 block: blocks the human protease SENP6; Recombinant SENP6 catalytic domain, aminoluciferin luminescence; inhibition, % at 10 µM; 330,000 tested, 1.8% active; AID 2599;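 active = inhibition above about 50% at the single tested dose, limit read from the data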
Target sequence (Q9GZR1 628-1112 limits assumed): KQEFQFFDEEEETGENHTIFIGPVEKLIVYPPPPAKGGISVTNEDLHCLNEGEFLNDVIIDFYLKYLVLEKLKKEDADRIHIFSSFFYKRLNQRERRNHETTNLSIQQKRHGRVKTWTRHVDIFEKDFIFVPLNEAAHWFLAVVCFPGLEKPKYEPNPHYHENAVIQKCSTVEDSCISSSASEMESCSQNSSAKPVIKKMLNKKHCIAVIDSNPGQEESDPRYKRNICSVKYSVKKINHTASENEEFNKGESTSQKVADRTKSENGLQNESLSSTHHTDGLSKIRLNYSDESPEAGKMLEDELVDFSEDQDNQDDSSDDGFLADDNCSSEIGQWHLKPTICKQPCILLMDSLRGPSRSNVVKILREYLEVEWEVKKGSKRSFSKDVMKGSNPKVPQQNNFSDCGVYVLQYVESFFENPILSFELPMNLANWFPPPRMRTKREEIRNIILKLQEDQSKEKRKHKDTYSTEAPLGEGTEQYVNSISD
PPC-1+TRAIL kill: kills PPC-1 cancer cells in the presence of TRAIL; PPC-1 cells + TRAIL, ATPLite viability luminescence; cell killing (% activity), % at 4 µM or 5 µM; 220,000 tested, 0.41% active; AID 1443;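 active = cell killing above 50% in the first pass at 4 µM, then a duplicate retest at 5 µM averaging 50% or more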
C8 TRAIL sens: sensitizes caspase-8 expressing cells to TRAIL | AID 624354 | 360,000 tested, 1% active | inhibition (viability loss, TRAIL sensitization), % at 10 µM | NB7+C8 cells + TRAIL, ATPlite viability luminescence;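 active = compounds causing at least 50% loss of cell viability in the single-dose screen, relative to plate controls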
SENP8 block-1: SENP8 protease inhibition; Q96LD8; purified SENP8, Z-RLRGG-aminoluciferin cleavage, luminescence; inhibition, % at 10 µM; 330,000 tested, 1.2% active; in the data active = inhibition above about 50%
Target sequence (Q96LD8 whole entry, looked up): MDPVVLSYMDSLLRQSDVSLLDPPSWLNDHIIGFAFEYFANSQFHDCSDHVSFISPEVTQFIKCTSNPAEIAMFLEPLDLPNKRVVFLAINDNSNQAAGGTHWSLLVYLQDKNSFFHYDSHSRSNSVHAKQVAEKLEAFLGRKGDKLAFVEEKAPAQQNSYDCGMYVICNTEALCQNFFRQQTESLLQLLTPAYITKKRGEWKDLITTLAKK
SENP8 block-2: inhibitors of human SENP8 protease. Q96LD8. recombinant SENP8, Nedd8 substrate fluorescence. inhibition, % at 20 µM. 360,000 tested, 0.64% active. AID 602440; in the data active = inhibition mostly above about 40%, no sharp cut-off; inactive = mostly below about 27%
SENP7 block: inhibitors of human SENP7 protease; Q9BQF6; recombinant SENP7, Z-RLRGG-aminoluciferin luminescence, 40 min; inhibition, % at 5 µM; 330,000 tested, 1.5% active; AID 434973;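 active = inhibition above about 50% at the single test dose, limit read from the data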
Each line names hits and unclear results; the compound was inactive in the other large screens. Sampled rows, rich in hits. Any-hit rate of the full collection: about 3%.

CCCOc1ccc(-c2nc(N3CCN(C)CC3)c3ccccc3n2)cc1	C8 TRAIL sens 66 (no result: PPC-1+TRAIL kill)
Cc1nc(N)nc(N)c1-c1ccc([N+](=O)[O-])cc1	C8 TRAIL sens 75 (no result: SENP6 block, PPC-1+TRAIL kill, SENP8 block-1, SENP7 block)
COc1ccc(C(=O)/C(C#N)=N/Nc2ccc([N+](=O)[O-])cc2)cc1	SENP8 block-2 40
Cc1ccc(NC(=O)c2sc3nc(CCl)[nH]c(=O)c3c2C)c(C)c1	C8 TRAIL sens 54.5 (no result: SENP6 block, SENP8 block-1, SENP7 block)
Cc1ccccc1NS(=O)(=O)c1ccc2oc(=O)ccc2c1	none (no result: PPC-1+TRAIL kill)
C/C=C/c1ccc(OCCCNC2CCCC2)c(OC)c1	C8 TRAIL sens 54
COC(=O)C1CCN(C2=C(NS(=O)(=O)c3ccc(Cl)cc3)C(=O)c3ccccc3C2=O)CC1	SENP8 block-2 40
C=C1C(=O)C23C(O)C1CCC2C12CCCC(C)(COC(C)=O)C1C(O)C3(O)OC2 (stereo not given)	C8 TRAIL sens 73.8 (no result: SENP6 block, PPC-1+TRAIL kill, SENP8 block-1, SENP7 block)
O=C(O)COc1ccc2nsnc2c1Cl	none
COc1ccc2c(c1OC)C(=O)OC2Nc1nc(-c2cc3cc(Br)ccc3oc2=O)cs1 (stereo not given)	SENP6 block 94.6, SENP8 block-1 90.9, SENP7 block 90.9
CCc1c(C)nc2cc(-c3ccccc3)[nH]n2c1=O	none (no result: PPC-1+TRAIL kill)
Cc1cc(NC(=O)/C=C/c2ccccc2Cl)n(-c2nc3ccccc3[nH]2)n1	PPC-1+TRAIL kill 58, C8 TRAIL sens 74
CCOC(=O)c1ccc(N=Cc2nc(-c3ccccc3)oc2OC(C)=O)cc1	none
Cc1ccc(S(=O)(=O)N2CCCCC2)cc1NC(=O)COC(=O)C1=COCCO1	none
COc1cc(/C=N/NC(=O)c2cccc([N+](=O)[O-])c2)cc(OC)c1O	none
COc1cccc(N=Nc2c(N)[nH]n3c(=O)c4c(nc23)CCCC4)c1	SENP8 block-2 49.9
COc1ccc(C)cc1C1=Nc2ccccc2C1(C)C	none
O=C(Nc1ccc(OCC(F)(F)C(F)F)c(C(F)(F)F)c1)c1ccc(Cl)cc1	C8 TRAIL sens 77 (no result: PPC-1+TRAIL kill)
COc1cccc(N=Nc2ccc3cccnc3c2O)c1	SENP6 block 90.5, SENP8 block-1 83.8, SENP7 block 78.6 (no result: PPC-1+TRAIL kill)
COc1nccnc1NS(=O)(=O)c1ccc(NC(=S)NC(=O)c2ccc(F)cc2)cc1	SENP6 block 86, SENP8 block-1 78, SENP7 block 69
COc1ccc(NC(=O)/C(Cl)=C(/Cl)S(=O)Cc2ccccc2)cn1 (stereo not given)	C8 TRAIL sens 96
O=c1c(-c2ccccc2)nc2ccccc2n1C(CCc1ccccc1)c1nc2ccccc2[nH]1 (stereo not given)	none (no result: SENP6 block, PPC-1+TRAIL kill, SENP8 block-1, SENP7 block)
COc1ccc(/C=C(\NC(=O)c2ccccc2)C(=O)NCCN2CCOCC2)cc1	none (no result: PPC-1+TRAIL kill)
CC(C)c1ccc2[nH]c(O)c(N=NC(=O)c3cccc(S(=O)(=O)Nc4ccc(Cl)cc4)c3)c2c1	none
CCCCCN(C(=O)CSc1n[nH]c(-c2ccc(C)cc2)n1)c1c(N)n(CCCC)c(=O)[nH]c1=O	C8 TRAIL sens 55 (no result: PPC-1+TRAIL kill)
N/C(=N\OC(=O)c1ccccc1)C(Cc1ccccc1)C(=O)NOC(=O)c1ccccc1 (stereo not given)	C8 TRAIL sens 89 (no result: SENP6 block, PPC-1+TRAIL kill, SENP8 block-1, SENP7 block)
Cn1c(=O)c(C(=O)Nc2cnccn2)c(O)c2ccccc21	none (no result: SENP6 block, C8 TRAIL sens, SENP8 block-1, SENP8 block-2, SENP7 block)
O=C(CSc1nnc(-c2ccco2)c(-c2ccco2)n1)Nc1ccccc1	none
COc1cccc(NC(=O)/C=C/c2ccc([N+](=O)[O-])cc2)c1	SENP6 block 75, SENP8 block-1 51
CC(C)Cc1nnc(NC(=O)c2ccc3c(c2)NC(=O)C(C)S3)s1 (stereo not given)	none (no result: PPC-1+TRAIL kill)
O=C1NCCCC1C(=O)N/N=C/c1cc([N+](=O)[O-])ccc1O (stereo not given)	SENP8 block-2 45
Cn1ccnc1SCC(=O)c1ccc([N+](=O)[O-])cc1	none
O=C(CCN1C(=O)S/C(=C\c2ccccc2)C1=O)N1CCCCC1	none (no result: PPC-1+TRAIL kill)
Cc1c(C(=O)Nc2ccccn2)oc2c(Cl)cccc12	none (no result: PPC-1+TRAIL kill)
C/C(=N\NC(=O)c1cc(Cl)ccc1O)c1ccc(Br)s1	SENP6 block 79, SENP8 block-1 74
Cc1cccc(CSc2ncccc2C(=O)O)c1	PPC-1+TRAIL kill 54
Cc1ccc(S(=O)(=O)N2CCCOC2CNC(=O)C(=O)NC2CCCC2)cc1 (stereo not given)	none (no result: PPC-1+TRAIL kill)
O=C(Nc1nnc(-c2ccccc2)o1)NC1CCCCC1	C8 TRAIL sens 61
COc1cccc2c1C(=O)c1c(O)c3c(c(O)c1C2=O)CC(O)(C(C)=O)CC3OC1CC(O)C(O)C(C)O1 (stereo not given)	SENP8 block-2 50 (no result: SENP6 block, PPC-1+TRAIL kill, SENP8 block-1, SENP7 block)
Fc1ccc(-c2csc(NC3=NCCC3)n2)cc1	none
O=C(OCC(=O)N1CCOCC1)c1cccc(S(=O)(=O)Nc2ccc(F)cc2)c1	none (no result: PPC-1+TRAIL kill)
CCN(Cc1ccccc1)S(=O)(=O)c1ccc(C(=O)N(CCCN(C)C)c2nc3cc(C)cc(C)c3s2)cc1	C8 TRAIL sens 75 (no result: PPC-1+TRAIL kill)
CCOc1cc(C2Nc3cccc4cccc(c34)N2)ccc1O	SENP8 block-2 59
O=C(Nc1cccc(Cl)c1)c1ccc2c(=O)n3c(nc2c1)CCCCC3	SENP6 block 83.5, SENP8 block-1 63.6, SENP7 block 80.5
Cc1[nH]n(-c2ccccc2)c(=O)c1C(c1cccc([N+](=O)[O-])c1O)c1c(C)[nH]n(-c2ccccc2)c1=O	none
COc1cc(CCC(=O)N2CCN(c3ccc([N+](=O)[O-])cc3)CC2)cc(OC)c1OC	none (no result: PPC-1+TRAIL kill)
CC(C)Cn1c(O)c(/C=C2\C=NN=C2c2ccccc2)sc1=S	SENP8 block-2 40
O=C(Cc1csc(NC(=O)Nc2ccc(Cl)cc2)n1)NC1CCCC1	none (no result: PPC-1+TRAIL kill)
CCOC(=O)NC(=O)/C(C#N)=N\Nc1cccc(Cl)c1	none
CCOc1cccc2sc(N(CCCN(C)C)C(=O)c3ccc(S(=O)(=O)N(C)Cc4ccccc4)cc3)nc12	C8 TRAIL sens 51 (no result: PPC-1+TRAIL kill)
CC(/C=N/NC(=O)c1nn(C)c(C)c1Br)=C\c1ccccc1	PPC-1+TRAIL kill 54, C8 TRAIL sens 57
CCN(C(=O)COC(=O)c1ccc(Cl)c(N)c1)C1CCS(=O)(=O)C1 (stereo not given)	none (no result: PPC-1+TRAIL kill)
C=C1C(=O)OC2C=C(CO)C3OC3C3OC3(C)CC(OC(=O)/C(=C/C)COC(C)=O)C12 (stereo not given)	C8 TRAIL sens 63 (no result: SENP6 block, PPC-1+TRAIL kill, SENP8 block-1, SENP7 block)
O=C1CN(S(=O)(=O)c2cc(Br)ccc2Br)CCN1	none (no result: PPC-1+TRAIL kill)
Fc1ccc(-n2nnc(-c3ccccc3Cl)n2)cc1	none (no result: PPC-1+TRAIL kill)
C/C=C/C(=O)Nc1cccc(C2=NOC3(C2)C[C@@H](C(N)=O)N(C(=O)/C(C)=C/C)C3)c1 (stereo not given in full)	none
COC(=O)c1ccccc1NC(=O)Nc1ccc(C(=O)N2CCCC2)cc1	none
C=CCNc1nc(NCc2ccc(NC(C)=O)cc2)c2sc(-c3ccccc3)cc2n1	C8 TRAIL sens 64 (no result: SENP6 block, PPC-1+TRAIL kill, SENP8 block-1, SENP7 block)
CCCc1cc(CN(C)C(=O)CC2C(=O)NCCN2Cc2ccccc2C)[nH]n1 (stereo not given)	none (no result: PPC-1+TRAIL kill)
C=C(C)[C@@H]1C2=CC(C(=O)OC)=C(C[C@H](C(=C)C)[C@H]3O[C@H]3C3=C[C@H]1OC3=O)O2	C8 TRAIL sens 77 (no result: SENP6 block, PPC-1+TRAIL kill, SENP8 block-1, SENP7 block)
Cc1ccc(S(=O)(=O)N(C)C)cc1NC(=O)c1ccc2ccccc2n1	none
Cc1ccc(O)c(N=NC2=C(O)CC(C)(C)CC2=O)c1	C8 TRAIL sens 63, SENP8 block-2 42
COc1cc(/C=C2\C(=O)N(CCC#N)N=C2C)c(Br)cc1OC(C)C	SENP8 block-2 46
COC(=O)c1sc(S(=O)(=O)Nc2ccc(C)c(C)c2)c(C(=O)OC)c1C	none
CN(Cc1ccccc1)c1nc(-c2ccc([N+](=O)[O-])cc2)nc2ccccc12	none
CCOc1ccc2nc(N3C(=O)CNC3=S)sc2c1	C8 TRAIL sens 59
O=C(NCc1cc(C(F)(F)F)ccc1Cl)c1cccc2c1C(=O)c1ccc(-c3ccc(OC(F)(F)F)cc3)cc1S2(=O)=O	none (no result: PPC-1+TRAIL kill, C8 TRAIL sens, SENP8 block-2)
Cn1c(N/N=C/c2cc3ccccc3nc2Cl)nc2ccccc21	C8 TRAIL sens 88
